Only a sample is shown.
aSyn 5UTR act: Activators via SNCA 5'UTR binding, MLPCN; alpha-synuclein 5'UTR reporter, activators screen; hit rate 7.1% among 300,000; AID 1814; activity score, % (tested at 7.5 µM), hits read low; in the data active = activity score below about -60%
* = called active by the depositor.

SMILES	aSyn 5UTR act
O=C(CCl)NN1C(=O)NC2(CCCCC2)C1=O	-76.1*
Cc1cccc(Nc2nc(-c3ccc4c(c3)OCCO4)cs2)c1	-202.7*
O=C(Nc1nc2c(s1)CN(Cc1ccccc1)CC2)c1c(F)cccc1F	-82.1*
Cc1ccc(-c2nc(-c3ccncc3)no2)cc1Cl	-98.7*
COc1ccc(C(=O)NCCn2ccc3ccccc32)c(OC)c1	-89.8*
O=[N+]([O-])c1ccccc1CSc1nc2ccccc2o1	-193.4*
CCn1c(C)nc2cc(C(=O)NNC(=S)Nc3ccccc3)ccc21	-163.6*
COc1ccc2c(c1)Cc1sc(NC(=O)c3ccco3)nc1-2	-264.7*
CC1CCN(c2nc3ccc(C(=O)NCCCN4CCCCC4)cc3s2)CC1	-281.6*
Cc1ccccc1Cn1cc(NC(=O)c2nc3ncccn3n2)cn1	-94.7*
CC(=O)c1ccc(NCC2COc3ccccc3O2)c([N+](=O)[O-])c1 (stereo unspecified)	-179.3*
CCC1CCCCN1C(=O)CCCOc1ccccc1 (stereo unspecified)	-113.3*
COc1ccc(N=Cc2oc3ccc4ccccc4c3c2O)cc1	-223.2*
Cn1c(CN2CCCCC2)nc2cc(NC(=O)c3ccc(Cl)cc3)ccc21	-65.7*
Cc1nc(C(=O)NNC(=O)c2c(-c3c(Cl)cccc3Cl)noc2C)cs1	62.7
COc1ccc(C(=O)c2oc3ccc(OC)cc3c2N)cc1	-166.5*
CC(C)C(NC(=O)C1CCCCC1)C(=O)Nc1ccc2c(c1)OCCO2 (stereo unspecified)	-65.7*
O=C(CSc1nc2ccccc2o1)c1ccccc1	-95.1*
COc1nn(-c2ccccc2)c(=O)c(Cl)c1Cl	-347.4*
Cc1c(C(=O)Nc2ccc(Cl)cc2)c2ccccn2c1CCc1ccncc1	-115.1*
[O-][n+]1ccccc1SC/C=C/c1ccccc1	-65.4*
Nc1oc2ccccc2c(=O)c1-c1ccc2c(c1)OCO2	-74.6*
COc1cccc(/C=N/n2c(=O)[nH]c3ccccc32)c1OC	-163.7*
O=C(Nc1nc2ccccc2[nH]1)C1CCN(S(=O)(=O)c2cccs2)CC1	-69.5*
COc1nc(NCc2ccco2)nc(NC2CCCCC2)n1	-94.2*
SMILES	aSyn 5UTR act
Cc1cc(NCCCn2ccnc2)n2nc(C)c(-c3ccccc3)c2n1	-139.5*
COC(=O)c1ccc(COn2nnc3ccccc32)cc1	-130.4*
O=C(Nc1ccc(N2CCN(Cc3ccccc3F)CC2)cc1)c1ccc([N+](=O)[O-])o1	104.7
CN(CC(=O)NCCc1ccccc1)Cc1ccco1	-81.5*
CCOC(=O)CSC1=NC(=O)/C(=C\c2ccc(OC(C)=O)cc2)S1	-131.2*
COC(=O)c1c(-c2cccnc2)csc1NC(=O)c1ccc2c(c1)OCO2	-76.5*
O=C(NCc1ccccc1)C1CCN(S(=O)(=O)c2cc([N+](=O)[O-])ccc2Cl)CC1	-66.7*
COc1cccc(/C=C/C(=O)OC(C)C(=O)Nc2c(C)n(C)n(-c3ccccc3)c2=O)c1 (stereo unspecified)	-111.7*
O=C(Nc1cccc2ccccc12)C12CC3CC(C1)CC(n1cnc([N+](=O)[O-])n1)(C3)C2	73.0
Cc1nn(C)c(C)c1S(=O)(=O)N1CCC(C(=O)Nc2ccc3c(c2)OCCO3)CC1	-110.8*
Fc1ccccc1OCCSc1ncnc2nc[nH]c12	-99.9*
O=C1OC(c2ccccc2)=C/C1=C\N1CCOCC1	-66.9*
CC(C)(C)c1nnc(NC(=O)Nc2ccc(Cl)cc2)s1	-113.5*
COc1ccc(C(=O)N/N=C/c2sc3ccccc3c2O)cc1	83.8
O=c1c(-c2nc3ccccc3s2)cccn1Cc1ccc(Cl)cc1	-110.8*
c1ccc(CCSc2nccn2-c2ccccc2)cc1	-121.2*
COCCCNC(=O)Cn1nnc(-c2ccc(NC(=O)c3ccccc3F)cc2)n1	-95.4*
O=C(c1ccc2ccccc2c1)N1CCN(Cc2ccccc2)CC1	-85.4*
Cc1ccc(-c2noc(/C=C/c3ccccc3)n2)cc1	-201.9*
Cc1ccc(/C=N/n2c(C)nc3ccccc3c2=O)s1	-89.9*
CCc1ccccc1NC(=O)c1ccc(-n2c(C)ccc2C)cc1	-97.6*
CCc1ccc(N=c2c([N+](=O)[O-])nn(-c3ccccc3)n2O)cc1	-88.2*
O=C(Nc1ccn(Cc2ccc(Cl)cc2)n1)c1ccc2c(c1)OCO2	-70.4*
CN(C)c1ccc(-c2sc(Nc3ccccc3)n[n+]2-c2ccc(F)cc2)cc1	-203.5*
O=C(/C=C\c1ccco1)Nc1nc(-c2ccccc2)cs1	-121.2*
SMILES	aSyn 5UTR act
[O-]/C(=C(\C(=S)Nc1ccc(SC(F)F)cc1)[n+]1cccc(CO)c1)c1ccc(Cl)s1	-70.6*
COc1cccc(C2N=C(c3ccccc3C)NO2)c1OC (stereo unspecified)	-80.2*
CN(Cc1cn[nH]c1-c1ccc(-c2ccccc2)cc1)CC1CCOCC1	-93.1*
CC(=O)c1sc2nc(-c3ccco3)ccc2c1N	-81.2*
COc1ccc(OCc2cccc(C(=O)O)c2)cc1	127.6
NS(=O)(=O)c1ccc(O)c(NC(=O)c2ccc([N+](=O)[O-])o2)c1	-62.0*
CC(=O)Nc1cccc2c1Cc1ccccc1-2	-159.4*
Cc1nc2cc(NC(=O)Nc3ccc(Br)cc3)ccc2o1	-192.3*
CSC1=NSC2=NC(=O)/C(=C\c3cccs3)C(=N)N12	-198.9*
CCCN(CCC)S(=O)(=O)c1ccc(C(=O)Nc2nnc(-c3cccc(OC)c3)o2)cc1	69.9
